Results on eight sequences are retold here after publication PMC7862700, “An all-to-all approach to the identification of sequence-specific readers for epigenetic DNA modifications on cytosine”.

Assay in all cases: DAPPL (digital affinity profiling via proximity ligation, sequencing); 10 mM Tris-HCl pH 7.5, 50 mM NaCl, 1 mM DTT, 4% glycerol, room temperature, 30 min; GST-TFs on glutathione beads, 16-mer random dsDNA library, 0.1% formaldehyde crosslink after washing; high values mean tight binding
Holding throughout (settings): protein: recombinant; tags: N-terminal GST; dsDNA, one strand shown

Assay [1] has as its target T1, FLI1 (Homo sapiens, UniProt Q01543 1-452).
T1 sequence: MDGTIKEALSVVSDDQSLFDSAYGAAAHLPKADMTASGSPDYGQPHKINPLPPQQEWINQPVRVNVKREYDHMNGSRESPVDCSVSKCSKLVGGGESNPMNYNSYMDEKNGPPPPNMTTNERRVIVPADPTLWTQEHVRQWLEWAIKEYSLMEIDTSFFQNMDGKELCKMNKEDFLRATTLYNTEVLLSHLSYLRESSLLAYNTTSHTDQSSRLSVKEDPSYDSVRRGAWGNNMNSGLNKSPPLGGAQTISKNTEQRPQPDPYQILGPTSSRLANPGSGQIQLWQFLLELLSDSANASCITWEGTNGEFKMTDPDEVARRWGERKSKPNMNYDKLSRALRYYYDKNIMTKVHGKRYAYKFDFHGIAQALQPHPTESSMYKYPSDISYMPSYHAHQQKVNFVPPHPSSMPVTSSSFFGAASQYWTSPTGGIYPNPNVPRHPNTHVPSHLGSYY
The procedure, abridged: (§1)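 Each value of binding signal is a hexamer's read frequency for a factor divided by the same hexamer's frequency in the tag-only sample. Barcoded, bead-captured GST fusions of human transcription factors made in yeast were pooled with that sample and incubated with 200 nmole of a random double-stranded 16-mer DNA library in Tris/NaCl/DTT/glycerol buffer at room temperature for 30 min. Washing, 0.1% formaldehyde crosslinking, proximity ligation, PCR and Illumina NextSeq500 sequencing followed.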

In assay [2] the target is T2, ELK1 (Homo sapiens, UniProt P19419 1-428).
T2 sequence: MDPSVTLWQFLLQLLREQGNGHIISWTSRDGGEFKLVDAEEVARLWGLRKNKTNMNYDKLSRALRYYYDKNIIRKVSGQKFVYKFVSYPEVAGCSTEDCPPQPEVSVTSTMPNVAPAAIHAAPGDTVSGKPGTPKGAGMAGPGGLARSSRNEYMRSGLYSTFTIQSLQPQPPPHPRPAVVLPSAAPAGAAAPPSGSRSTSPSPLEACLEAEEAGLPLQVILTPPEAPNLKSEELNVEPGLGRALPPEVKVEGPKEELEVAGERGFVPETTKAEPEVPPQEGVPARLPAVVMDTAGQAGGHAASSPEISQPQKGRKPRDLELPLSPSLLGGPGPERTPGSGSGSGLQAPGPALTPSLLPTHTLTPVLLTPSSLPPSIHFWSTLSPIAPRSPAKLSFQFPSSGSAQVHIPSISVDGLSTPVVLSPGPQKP
The procedure, abridged: as §1

Assay [3] concerns the target T3, GABPA (Homo sapiens, UniProt Q06546 1-454).
T3 sequence: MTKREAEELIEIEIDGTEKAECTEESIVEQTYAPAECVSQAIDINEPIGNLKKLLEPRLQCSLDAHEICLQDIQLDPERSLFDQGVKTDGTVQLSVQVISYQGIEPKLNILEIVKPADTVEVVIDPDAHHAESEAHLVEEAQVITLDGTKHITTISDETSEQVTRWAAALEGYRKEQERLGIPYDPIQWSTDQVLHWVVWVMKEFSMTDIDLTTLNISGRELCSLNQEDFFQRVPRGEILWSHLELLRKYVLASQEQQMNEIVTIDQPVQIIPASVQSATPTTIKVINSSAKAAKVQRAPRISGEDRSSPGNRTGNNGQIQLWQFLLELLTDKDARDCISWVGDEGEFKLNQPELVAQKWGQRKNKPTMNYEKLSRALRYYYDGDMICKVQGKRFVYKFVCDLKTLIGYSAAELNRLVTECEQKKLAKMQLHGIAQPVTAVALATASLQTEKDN
The procedure, abridged: as §1

Assay [4] addresses T4, ERG (Homo sapiens, UniProt P11308 1-479).
T4 sequence: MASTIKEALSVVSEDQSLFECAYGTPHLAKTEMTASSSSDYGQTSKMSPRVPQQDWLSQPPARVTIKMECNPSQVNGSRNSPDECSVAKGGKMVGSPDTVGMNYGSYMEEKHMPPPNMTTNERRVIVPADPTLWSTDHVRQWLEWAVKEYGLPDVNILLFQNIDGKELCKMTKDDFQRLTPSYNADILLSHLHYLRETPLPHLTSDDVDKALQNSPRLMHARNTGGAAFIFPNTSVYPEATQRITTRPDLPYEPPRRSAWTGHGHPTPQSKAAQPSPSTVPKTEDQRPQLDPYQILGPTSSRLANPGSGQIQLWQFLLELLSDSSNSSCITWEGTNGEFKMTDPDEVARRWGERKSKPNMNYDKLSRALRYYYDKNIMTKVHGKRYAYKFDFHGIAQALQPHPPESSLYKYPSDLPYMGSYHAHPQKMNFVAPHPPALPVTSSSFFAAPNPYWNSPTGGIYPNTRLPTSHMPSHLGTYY
The procedure, abridged: as §1

Assay [5] concerns the target ELF1 (Homo sapiens, UniProt P32519 1-619). An outline of the steps:
as §1

Assay [6] deals with T5, EHF (Homo sapiens, UniProt Q9NZC4 1-300).
T5 sequence: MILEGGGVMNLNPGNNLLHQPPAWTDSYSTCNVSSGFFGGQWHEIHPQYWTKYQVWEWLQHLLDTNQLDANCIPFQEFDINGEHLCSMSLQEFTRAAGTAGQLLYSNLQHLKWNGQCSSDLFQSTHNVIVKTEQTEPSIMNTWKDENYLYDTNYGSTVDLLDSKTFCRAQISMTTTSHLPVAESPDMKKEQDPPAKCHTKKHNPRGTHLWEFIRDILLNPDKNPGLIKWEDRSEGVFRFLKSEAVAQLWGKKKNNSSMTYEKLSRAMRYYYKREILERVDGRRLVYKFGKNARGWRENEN
An outline of the steps:
as §1

Assay [7] has as its target SPI1 (Homo sapiens, UniProt P17947 1-270). The procedure, abridged:
as §1

Assay [8] addresses SPIB (Homo sapiens, UniProt Q01892 1-262). The procedure, abridged:
as §1

Assay [9] has as its target T6, ELK3 (Homo sapiens, UniProt P41970 1-407).
T6 sequence: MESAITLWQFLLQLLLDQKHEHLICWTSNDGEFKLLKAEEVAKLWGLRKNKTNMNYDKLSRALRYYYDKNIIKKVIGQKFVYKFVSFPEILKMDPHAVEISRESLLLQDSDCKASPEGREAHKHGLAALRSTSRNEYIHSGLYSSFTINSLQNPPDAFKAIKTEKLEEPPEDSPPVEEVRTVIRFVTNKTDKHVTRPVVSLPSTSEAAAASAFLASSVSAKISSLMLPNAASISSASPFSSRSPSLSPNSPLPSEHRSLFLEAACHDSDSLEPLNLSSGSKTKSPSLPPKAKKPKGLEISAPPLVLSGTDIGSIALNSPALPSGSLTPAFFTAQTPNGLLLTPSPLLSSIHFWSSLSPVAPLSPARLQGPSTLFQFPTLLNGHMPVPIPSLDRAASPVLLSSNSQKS
An outline of the steps: as §1

Sequence of ELF1 (P32519 whole entry): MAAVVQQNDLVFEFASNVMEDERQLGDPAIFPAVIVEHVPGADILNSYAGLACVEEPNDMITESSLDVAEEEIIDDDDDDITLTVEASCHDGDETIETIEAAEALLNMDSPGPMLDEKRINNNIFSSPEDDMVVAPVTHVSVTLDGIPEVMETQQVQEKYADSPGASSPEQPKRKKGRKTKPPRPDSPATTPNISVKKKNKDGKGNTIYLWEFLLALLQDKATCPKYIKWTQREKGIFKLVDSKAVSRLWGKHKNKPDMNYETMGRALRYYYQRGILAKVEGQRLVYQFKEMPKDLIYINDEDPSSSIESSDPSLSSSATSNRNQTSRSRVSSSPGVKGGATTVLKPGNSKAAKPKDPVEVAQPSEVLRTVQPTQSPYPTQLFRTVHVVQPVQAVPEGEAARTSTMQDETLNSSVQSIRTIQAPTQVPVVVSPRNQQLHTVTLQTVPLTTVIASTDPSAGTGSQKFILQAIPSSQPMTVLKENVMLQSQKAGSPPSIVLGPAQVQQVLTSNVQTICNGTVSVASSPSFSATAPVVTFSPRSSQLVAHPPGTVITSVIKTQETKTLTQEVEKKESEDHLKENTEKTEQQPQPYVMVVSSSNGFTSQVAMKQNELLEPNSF
Sequence of SPIB (Q01892 whole entry): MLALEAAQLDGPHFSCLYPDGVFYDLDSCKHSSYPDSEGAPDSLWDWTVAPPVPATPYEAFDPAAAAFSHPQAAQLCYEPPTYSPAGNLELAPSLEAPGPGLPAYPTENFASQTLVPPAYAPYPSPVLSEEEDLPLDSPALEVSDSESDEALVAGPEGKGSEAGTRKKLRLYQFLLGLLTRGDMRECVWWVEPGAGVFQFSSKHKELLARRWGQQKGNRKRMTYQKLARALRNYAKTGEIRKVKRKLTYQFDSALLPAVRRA

Regarding AAAACA, the binding signal in [1] was 1.35 fold enrichment (6-mer frequency, TF over GST control); in [2], 1.22 fold enrichment (6-mer frequency, TF over GST control); in assay [3], 1.35 fold enrichment (6-mer frequency, TF over GST control); in [4] it was 1.34 fold enrichment (6-mer frequency, TF over GST control); in assay [5] it was 1.31 fold enrichment (6-mer frequency, TF over GST control); in assay [6] it was 1.31 fold enrichment (6-mer frequency, TF over GST control). The binding signal is 1.36 fold enrichment (6-mer frequency, TF over GST control) in [7]; 1.24 fold enrichment (6-mer frequency, TF over GST control) in assay [8]; 1.28 fold enrichment (6-mer frequency, TF over GST control) in [9].
For the sequence ATAACC, the binding signal in [1] is 1.21 fold enrichment (6-mer frequency, TF over GST control); in assay [2], 1.27 fold enrichment (6-mer frequency, TF over GST control); in assay [3], 1.22 fold enrichment (6-mer frequency, TF over GST control); in assay [4], 1.13 fold enrichment (6-mer frequency, TF over GST control); in assay [5], 1.23 fold enrichment (6-mer frequency, TF over GST control); in assay [6] it was 1.15 fold enrichment (6-mer frequency, TF over GST control). Further, the binding signal in [7] was 1.06 fold enrichment (6-mer frequency, TF over GST control); in assay [8], 1.25 fold enrichment (6-mer frequency, TF over GST control); in assay [9] it was 1.37 fold enrichment (6-mer frequency, TF over GST control).
For TGTTAT, the binding signal was 1.37 fold enrichment (6-mer frequency, TF over GST control) in assay [1]; 1.27 fold enrichment (6-mer frequency, TF over GST control) in [2]; 1.36 fold enrichment (6-mer frequency, TF over GST control) in assay [3]; 1.41 fold enrichment (6-mer frequency, TF over GST control) in assay [4]; 1.29 fold enrichment (6-mer frequency, TF over GST control) in [5]; 1.35 fold enrichment (6-mer frequency, TF over GST control) in assay [6]. Besides, the binding signal was 1.38 fold enrichment (6-mer frequency, TF over GST control) in assay [7]; 1.31 fold enrichment (6-mer frequency, TF over GST control) in assay [8]; 1.24 fold enrichment (6-mer frequency, TF over GST control) in assay [9].
Consider AATGAG, for which the binding signal in assay [1] is 1.09 fold enrichment (6-mer frequency, TF over GST control); in assay [2], 1.18 fold enrichment (6-mer frequency, TF over GST control); in assay [3], 1.22 fold enrichment (6-mer frequency, TF over GST control); in [4], 1.12 fold enrichment (6-mer frequency, TF over GST control); in assay [5] it was 1.14 fold enrichment (6-mer frequency, TF over GST control); in assay [6], 1.18 fold enrichment (6-mer frequency, TF over GST control). The binding signal in [7] is 1.51 fold enrichment (6-mer frequency, TF over GST control); in assay [8], 1.08 fold enrichment (6-mer frequency, TF over GST control); in assay [9] it was 1.23 fold enrichment (6-mer frequency, TF over GST control).
As to AATGCA, the binding signal in [1] is 1.25 fold enrichment (6-mer frequency, TF over GST control); in assay [2] it was 1.28 fold enrichment (6-mer frequency, TF over GST control); in assay [3], 1.28 fold enrichment (6-mer frequency, TF over GST control); in [4], 1.29 fold enrichment (6-mer frequency, TF over GST control); in assay [5], 1.27 fold enrichment (6-mer frequency, TF over GST control); in assay [6], 1.25 fold enrichment (6-mer frequency, TF over GST control). Besides, the binding signal in assay [7] is 1.21 fold enrichment (6-mer frequency, TF over GST control); in assay [8] it was 1.34 fold enrichment (6-mer frequency, TF over GST control); in [9], 1.3 fold enrichment (6-mer frequency, TF over GST control).
Regarding ATGAAT, the binding signal is 1.16 fold enrichment (6-mer frequency, TF over GST control) in assay [1]; 1.16 fold enrichment (6-mer frequency, TF over GST control) in [2]; 1.2 fold enrichment (6-mer frequency, TF over GST control) in assay [3]; 1.11 fold enrichment (6-mer frequency, TF over GST control) in assay [4]; 1.07 fold enrichment (6-mer frequency, TF over GST control) in [5]; 1.14 fold enrichment (6-mer frequency, TF over GST control) in assay [6]. The binding signal in [7] is 1.15 fold enrichment (6-mer frequency, TF over GST control); in [8], 1.23 fold enrichment (6-mer frequency, TF over GST control); in assay [9], 1.12 fold enrichment (6-mer frequency, TF over GST control).
Take GATCTC: the binding signal is 1.43 fold enrichment (6-mer frequency, TF over GST control) in assay [1]; 1.19 fold enrichment (6-mer frequency, TF over GST control) in assay [2]; 1.16 fold enrichment (6-mer frequency, TF over GST control) in assay [3]; 1.2 fold enrichment (6-mer frequency, TF over GST control) in assay [4]; 1.27 fold enrichment (6-mer frequency, TF over GST control) in assay [5]; 1.42 fold enrichment (6-mer frequency, TF over GST control) in assay [6]. Moreover, the binding signal in assay [7] was 1.28 fold enrichment (6-mer frequency, TF over GST control); in assay [8], 1.25 fold enrichment (6-mer frequency, TF over GST control); in assay [9], 1.23 fold enrichment (6-mer frequency, TF over GST control).
As to TTCAGG, the binding signal in [1] is 1.2 fold enrichment (6-mer frequency, TF over GST control); in [2] it was 1.14 fold enrichment (6-mer frequency, TF over GST control); in [3], 1.15 fold enrichment (6-mer frequency, TF over GST control); in assay [4] it was 1.12 fold enrichment (6-mer frequency, TF over GST control); in [5], 1.1 fold enrichment (6-mer frequency, TF over GST control); in assay [6], 1.11 fold enrichment (6-mer frequency, TF over GST control). The binding signal in assay [7] was 1.22 fold enrichment (6-mer frequency, TF over GST control); in assay [8], 1.1 fold enrichment (6-mer frequency, TF over GST control); in assay [9] it was 1.09 fold enrichment (6-mer frequency, TF over GST control).
